Measured values from ChEMBL document CHEMBL3988442, “University of Dundee, Small-Polar-MMV Screening Library” (2021).
Several values for one entry are separate records, joined by “and”; a condition that tells them apart may be missing. Identical values can stand only once. For some of these results: Results with a measured potency or affinity are listed apart.

Experiments:
Design in all cases: scale not given: direction of the effect not stated beside the values
[1] = biological target: Protein translocase subunit SecA (Escherichia coli (strain K12)) (UniProt P10408); test: Assay to Identify E. coli SecA ATPase Inhibitors; format: functional; settings: 30 µM
[2] = biological target: T1, Ubiquitin-activating enzyme e1, putative (Leishmania donovani (strain BPK282A1)) (UniProt E9BSI1); test: Leishmania donovani Ubiquitin Activating Enzyme (LdE1); format: functional; settings: 30 µM
T1 sequence (whole entry): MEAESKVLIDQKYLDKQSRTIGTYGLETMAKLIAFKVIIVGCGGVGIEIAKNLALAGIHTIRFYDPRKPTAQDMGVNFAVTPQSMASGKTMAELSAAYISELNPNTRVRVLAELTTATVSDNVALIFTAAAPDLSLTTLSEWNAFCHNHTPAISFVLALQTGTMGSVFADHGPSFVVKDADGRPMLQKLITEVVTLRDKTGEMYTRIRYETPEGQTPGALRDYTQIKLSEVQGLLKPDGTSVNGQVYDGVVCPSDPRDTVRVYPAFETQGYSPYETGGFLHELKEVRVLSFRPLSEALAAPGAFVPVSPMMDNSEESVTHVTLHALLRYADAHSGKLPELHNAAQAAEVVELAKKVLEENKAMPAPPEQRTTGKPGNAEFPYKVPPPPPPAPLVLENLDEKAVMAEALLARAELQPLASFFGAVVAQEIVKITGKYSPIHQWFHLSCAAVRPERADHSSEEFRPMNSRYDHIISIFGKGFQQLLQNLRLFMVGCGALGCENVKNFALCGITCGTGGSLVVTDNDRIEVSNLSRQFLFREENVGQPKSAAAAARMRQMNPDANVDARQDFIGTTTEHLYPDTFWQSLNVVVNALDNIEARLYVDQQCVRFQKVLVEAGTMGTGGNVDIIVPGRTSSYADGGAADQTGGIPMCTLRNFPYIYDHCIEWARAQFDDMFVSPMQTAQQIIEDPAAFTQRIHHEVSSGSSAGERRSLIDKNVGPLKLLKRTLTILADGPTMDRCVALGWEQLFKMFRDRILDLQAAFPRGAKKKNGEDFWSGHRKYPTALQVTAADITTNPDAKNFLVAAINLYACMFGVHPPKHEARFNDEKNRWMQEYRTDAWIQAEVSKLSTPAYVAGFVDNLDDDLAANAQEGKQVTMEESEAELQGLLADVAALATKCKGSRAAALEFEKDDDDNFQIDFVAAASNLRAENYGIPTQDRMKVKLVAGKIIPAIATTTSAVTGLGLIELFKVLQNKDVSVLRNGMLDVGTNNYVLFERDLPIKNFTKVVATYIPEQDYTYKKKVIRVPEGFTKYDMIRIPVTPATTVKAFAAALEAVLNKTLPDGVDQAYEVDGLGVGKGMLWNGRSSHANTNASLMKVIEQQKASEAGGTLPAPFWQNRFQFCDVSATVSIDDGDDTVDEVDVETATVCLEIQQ

[3] = biological target: AMP-activated protein kinase, AMPK (Homo sapiens) (UniProt P54646+O43741+P54619+Q9UGJ0+Q9Y478+Q13131+Q9UGI9); test: AMP-dependent Kinase enzyme assay. An in vitro enzyme assay that detects ADP turnover that is directly proportional to AMPK activity. This uses naive AMPK that is activated during the assay with MK-8722; format: functional; settings: 30 µM
[4] = biological target: Sialic acid-binding Ig-like lectin 9 (Homo sapiens) (UniProt Q9Y336); test: Hs-Siglec9 ALPHAscreen SOP 20170721; settings: 10 µM
Trypanosoma cruzi = test: Trypanosoma cruzi phosphomannomutase and mannose-1-phosphate guanylyltransferase assay; format: functional; settings: 10 µM
[5] = biological target: T2, Arginase-2, mitochondrial (Homo sapiens) (UniProt P78540); test: in vitro enzyme assay to detect the production of urea directly proportional to the activity of Arginase II; format: functional; settings: 33.3 µM; note: in the data most compounds retested in dose-response had high values
T2 sequence (whole entry): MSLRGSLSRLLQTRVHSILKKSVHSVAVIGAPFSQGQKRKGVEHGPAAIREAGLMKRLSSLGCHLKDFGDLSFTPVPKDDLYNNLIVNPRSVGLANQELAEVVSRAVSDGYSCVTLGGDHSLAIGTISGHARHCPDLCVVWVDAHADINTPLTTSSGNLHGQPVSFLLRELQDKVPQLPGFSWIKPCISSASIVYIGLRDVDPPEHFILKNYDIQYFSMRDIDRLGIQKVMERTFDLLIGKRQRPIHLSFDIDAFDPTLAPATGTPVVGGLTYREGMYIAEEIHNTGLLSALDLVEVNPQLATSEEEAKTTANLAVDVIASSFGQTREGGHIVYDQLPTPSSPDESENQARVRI

[6] = biological target: T3, Proteasome subunit beta (Trypanosoma cruzi) (UniProt O96673); test: Trypanosoma cruzi proteasome chymotrypsin-like activity (TcProtChymo) assay.; note: in the data most compounds retested in dose-response had high values; format: functional; settings: 9.37 µM
T3 sequence (whole entry): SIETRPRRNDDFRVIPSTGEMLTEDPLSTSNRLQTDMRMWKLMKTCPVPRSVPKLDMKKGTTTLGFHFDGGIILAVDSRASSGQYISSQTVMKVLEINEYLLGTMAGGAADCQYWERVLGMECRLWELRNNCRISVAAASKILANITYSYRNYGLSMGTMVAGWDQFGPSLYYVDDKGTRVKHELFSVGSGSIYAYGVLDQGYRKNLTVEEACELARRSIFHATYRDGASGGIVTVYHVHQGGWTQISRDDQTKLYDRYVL

Homo sapiens = species: Homo sapiens; test: To identify inhibition of the IFN signalling (Jak-Stat) pathway via expression of an eGFP reporter gene under the control of an IFN-stimulated response element (ISRE) containing MxA promoter.; format: functional; settings: 30 µM
[7] = biological target: T4, Tyrosyl-tRNA synthetase, putative (Trypanosoma cruzi (strain CL Brener)) (UniProt Q4DSP6); test: Trypanosoma cruzi tyrosyl tRNA synthetase (TcYRS) _High Tyrosine SOP; format: functional; settings: 30 µM; note: in the data most compounds retested in dose-response had high values
T4 sequence (whole entry): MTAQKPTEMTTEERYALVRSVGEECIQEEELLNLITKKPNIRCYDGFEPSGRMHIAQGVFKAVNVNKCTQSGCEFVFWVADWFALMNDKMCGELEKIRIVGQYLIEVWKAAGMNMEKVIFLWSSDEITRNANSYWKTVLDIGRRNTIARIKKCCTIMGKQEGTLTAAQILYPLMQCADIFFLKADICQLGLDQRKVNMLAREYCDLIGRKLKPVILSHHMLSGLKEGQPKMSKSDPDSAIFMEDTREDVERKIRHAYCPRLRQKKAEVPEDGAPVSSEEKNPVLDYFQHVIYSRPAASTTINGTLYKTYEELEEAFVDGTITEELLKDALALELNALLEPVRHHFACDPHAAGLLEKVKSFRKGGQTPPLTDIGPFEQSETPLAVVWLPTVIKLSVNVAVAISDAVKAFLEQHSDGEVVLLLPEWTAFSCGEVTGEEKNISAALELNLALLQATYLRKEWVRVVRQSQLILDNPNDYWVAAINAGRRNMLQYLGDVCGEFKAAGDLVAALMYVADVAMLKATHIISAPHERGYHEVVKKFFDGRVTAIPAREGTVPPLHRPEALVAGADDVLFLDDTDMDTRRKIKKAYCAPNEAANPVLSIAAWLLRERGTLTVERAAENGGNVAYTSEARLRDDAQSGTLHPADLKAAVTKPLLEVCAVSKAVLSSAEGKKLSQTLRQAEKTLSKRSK

[8] = biological target: T4, Tyrosyl-tRNA synthetase, putative (Trypanosoma cruzi (strain CL Brener)); test: Trypanosoma cruzi tyrosyl tRNA synthetase (TcYRS) SOP; format: functional; settings: 30 µM
[9] = biological target: Chromo domain-containing protein 1 (Saccharomyces cerevisiae (strain ATCC 204508 / S288c) (Baker's yeast)) (UniProt P32657); test: ScCHD-1 Enzyme Inhibition Assay; format: functional; settings: 30 µM; note: in the data most compounds retested in dose-response had high values
N/A = test: Trypanosoma cruzi proteasome luciferase counter-screen; format: functional; settings: 9.37 µM

Chain of Protein translocase subunit SecA (Escherichia coli (strain K12)) (P10408 whole entry): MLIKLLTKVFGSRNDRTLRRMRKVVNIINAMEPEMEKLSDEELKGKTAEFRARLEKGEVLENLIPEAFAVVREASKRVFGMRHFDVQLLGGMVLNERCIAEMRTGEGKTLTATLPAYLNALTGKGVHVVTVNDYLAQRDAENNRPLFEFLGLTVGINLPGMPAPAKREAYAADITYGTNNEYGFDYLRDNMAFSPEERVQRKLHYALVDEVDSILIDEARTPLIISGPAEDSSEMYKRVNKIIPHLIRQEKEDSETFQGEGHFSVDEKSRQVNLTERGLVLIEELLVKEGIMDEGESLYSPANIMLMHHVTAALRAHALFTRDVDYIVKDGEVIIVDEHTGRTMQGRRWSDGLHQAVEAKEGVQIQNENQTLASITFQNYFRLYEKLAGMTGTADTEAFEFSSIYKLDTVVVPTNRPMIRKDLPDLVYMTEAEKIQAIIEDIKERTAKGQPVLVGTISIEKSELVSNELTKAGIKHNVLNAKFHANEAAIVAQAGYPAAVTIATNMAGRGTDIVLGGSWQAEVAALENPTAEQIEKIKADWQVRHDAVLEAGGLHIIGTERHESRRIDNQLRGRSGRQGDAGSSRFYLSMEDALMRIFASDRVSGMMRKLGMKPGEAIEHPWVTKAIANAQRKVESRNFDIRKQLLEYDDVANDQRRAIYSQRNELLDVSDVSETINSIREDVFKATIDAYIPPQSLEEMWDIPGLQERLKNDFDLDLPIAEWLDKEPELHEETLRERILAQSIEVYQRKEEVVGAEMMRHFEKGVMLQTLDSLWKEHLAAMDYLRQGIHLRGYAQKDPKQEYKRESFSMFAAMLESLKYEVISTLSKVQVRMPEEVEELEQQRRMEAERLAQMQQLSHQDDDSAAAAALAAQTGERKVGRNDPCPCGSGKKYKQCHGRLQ
Chain of Chromo domain-containing protein 1 (Saccharomyces cerevisiae (strain ATCC 204508 / S288c) (Baker's yeast)) (P32657 whole entry, the tested form may be a part): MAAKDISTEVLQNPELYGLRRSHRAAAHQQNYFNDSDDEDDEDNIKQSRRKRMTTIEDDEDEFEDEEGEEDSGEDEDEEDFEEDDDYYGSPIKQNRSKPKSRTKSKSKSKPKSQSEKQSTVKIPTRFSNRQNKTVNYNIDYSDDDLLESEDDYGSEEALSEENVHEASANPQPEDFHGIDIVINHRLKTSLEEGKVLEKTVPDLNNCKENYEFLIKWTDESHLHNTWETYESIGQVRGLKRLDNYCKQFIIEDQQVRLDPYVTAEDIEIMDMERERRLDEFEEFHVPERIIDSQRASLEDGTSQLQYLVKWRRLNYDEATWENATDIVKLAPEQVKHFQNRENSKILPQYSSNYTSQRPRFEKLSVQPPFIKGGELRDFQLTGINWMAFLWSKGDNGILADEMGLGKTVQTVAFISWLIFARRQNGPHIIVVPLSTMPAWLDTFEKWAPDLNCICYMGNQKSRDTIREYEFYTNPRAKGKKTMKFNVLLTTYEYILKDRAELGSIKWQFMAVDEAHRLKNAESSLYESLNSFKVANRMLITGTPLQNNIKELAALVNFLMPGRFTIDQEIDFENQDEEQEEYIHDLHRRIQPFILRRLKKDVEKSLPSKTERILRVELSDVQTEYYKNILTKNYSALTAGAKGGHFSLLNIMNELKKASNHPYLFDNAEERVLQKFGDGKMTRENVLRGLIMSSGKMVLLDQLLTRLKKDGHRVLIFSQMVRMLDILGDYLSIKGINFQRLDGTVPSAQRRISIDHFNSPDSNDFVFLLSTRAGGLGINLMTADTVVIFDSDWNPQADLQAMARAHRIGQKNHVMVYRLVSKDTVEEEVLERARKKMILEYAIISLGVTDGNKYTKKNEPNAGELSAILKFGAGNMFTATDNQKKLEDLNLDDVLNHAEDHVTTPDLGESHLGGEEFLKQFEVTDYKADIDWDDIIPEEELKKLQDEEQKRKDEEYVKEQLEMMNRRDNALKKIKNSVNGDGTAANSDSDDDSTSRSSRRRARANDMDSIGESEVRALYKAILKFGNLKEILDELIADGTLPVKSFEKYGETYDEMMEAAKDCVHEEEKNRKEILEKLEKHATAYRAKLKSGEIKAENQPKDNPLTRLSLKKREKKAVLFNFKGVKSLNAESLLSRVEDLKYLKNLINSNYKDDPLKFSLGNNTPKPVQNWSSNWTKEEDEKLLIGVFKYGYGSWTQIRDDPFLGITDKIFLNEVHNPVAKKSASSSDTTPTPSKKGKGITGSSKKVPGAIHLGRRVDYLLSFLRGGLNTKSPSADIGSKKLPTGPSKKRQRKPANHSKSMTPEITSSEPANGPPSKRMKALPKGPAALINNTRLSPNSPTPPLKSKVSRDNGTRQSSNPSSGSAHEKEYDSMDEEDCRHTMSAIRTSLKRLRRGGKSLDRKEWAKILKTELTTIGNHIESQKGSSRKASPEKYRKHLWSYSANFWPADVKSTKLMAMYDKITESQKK
Chain of Sialic acid-binding Ig-like lectin 9 (Homo sapiens) (Q9Y336 whole entry): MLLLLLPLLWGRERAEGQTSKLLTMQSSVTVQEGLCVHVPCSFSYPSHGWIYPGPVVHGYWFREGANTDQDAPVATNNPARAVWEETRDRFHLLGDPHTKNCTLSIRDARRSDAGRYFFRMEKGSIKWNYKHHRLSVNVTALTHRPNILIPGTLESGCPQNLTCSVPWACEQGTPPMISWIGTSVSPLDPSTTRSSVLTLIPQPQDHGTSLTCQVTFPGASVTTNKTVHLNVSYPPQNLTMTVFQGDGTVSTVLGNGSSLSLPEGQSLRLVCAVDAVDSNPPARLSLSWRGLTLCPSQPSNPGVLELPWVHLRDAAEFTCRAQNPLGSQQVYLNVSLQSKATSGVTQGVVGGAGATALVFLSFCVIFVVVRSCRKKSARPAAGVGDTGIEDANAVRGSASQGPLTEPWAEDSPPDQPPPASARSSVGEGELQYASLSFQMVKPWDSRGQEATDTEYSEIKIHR

SMILES | Percent Effect [1] [%] | Percent Effect [2] [%] | Percent Effect [3] [%] | Percent Effect [4] [%] | Percent Effect (Trypanosoma cruzi) [%] | Percent Effect [5] [%] | Percent Effect [6] [%] | Percent Effect (Homo sapiens) [%] | Percent Effect [7] [%] | Percent Effect [8] [%] | Percent Effect [9] [%] | Percent Effect (N/A)
CC(=O)N1CCCN(C(=O)NCc2cc[nH]n2)CC1 | -8.38 | 13.2 | -10.6 | 1.18 | 11.1 | 1.08 | 14.6 | 1 | 11.3 | 23.5 | -8.49 | –
Cc1cccc(CN(Cc2ccc(C)o2)C2CC(C)(C)NC(C)(C)C2)n1 | -4.93 | 9.46 | 9.39 | -2.48 | -6.13 | -3.48 | 10.8 | 1.42 | 3.23 | 3.9 | -0.669 | –
Cc1nc(CN2CCCC(N(C)Cc3nnsc3Cl)C2)no1 (stereo not drawn) | -5.44 | 5.2 | 0.941 | -5.57 | 6.76 | -5.26 | 2.99 | -2.55 | 5.71 | 7.06 | -13.5 | –
COCCCN1CCCN(C(C)C(=O)Nc2ccnn2C(C)C)CC1 (stereo not drawn) | 0.586 | -2.7 | -1.72 | -1.48 | 0.195 | 2.08 | 13.9 | -3.67 | 4.95 | -3.66 | -4.29 | –
CC(NC1CCN(CCS(C)(=O)=O)CC1)c1ccc(Cl)cc1 (stereo not drawn) | -1.94 | 0 | -3.49 | 0.142 | -5.02 | -0.476 | 3.62 | 21.6 | 0.529 | 7.32 | -2.22 | –
COc1cc(C)nc(N2CCN(C(=O)CCc3nccs3)CC2)n1 | -6.4 | 0 | 2.65 | 3.42 | -5.6 | -3.33 | 14.5 | 30.1 | -2.65 | 2.44 | -4.19 | –
Cc1nn(C)c(C)c1C1COCCN1C(=O)c1n[nH]c2ccccc12 (stereo not drawn) | -1.74 | 18.2 | 2.92 | -4.32 | 6.74 | -0.712 | – | -8.49 | 5.83 | 21.9 | -7.82 | 17.2% and 17.5%
CCS(=O)(=O)N1CCC(c2nnc(CN3CCCC3)n2C2CC2)CC1 | -1.74 | 8 | -4.77 | 9.36 | 2.82 | 12.5 | 3.49 | 19.7 | 7.1 | 16.1 | -7.31 | –
